Screens: PubChem BioAssay, several laboratories
Compounds with a hit are over-represented: about 4.3% of the library has one in this group of screens.
FAS TE block: FAS thioesterase (human) inhibition. P49327. recombinant FAS-TE, OMFH fluorogenic substrate, fluorescence endpoint. inhibition, % at 15 µM. actives 0.67% (n = 360,000);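 active = compounds whose normalised, plate-corrected inhibition of enzyme fluorescence in the single-dose primary screen is 50% or more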;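 note: 0% = DMSO with enzyme and 100% = substrate without enzyme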
NadD block: blocks S. aureus nicotinate mononucleotide adenylyltransferase; purified NadD enzyme, colorimetric absorbance read-out; inhibition, % at 20 µM; actives 0.78% (n = 360,000); in the data active = inhibition above about 26%
GRIN3A LBD mod: NR3A (human) ligand-binding domain modulation; NR3A LBD differential scanning fluorimetry, Tm shift; 0% = protein alone, 100% = glycine-bound protein; actives 2.5% (n = 340,000); Tm shift relative to glycine control, % at 25 µM; AID 1259313;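 active = melting temperature shift of at least 10% of the positive control shift, at one fixed dose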
rCAG RNA binder: binds r(CAG) RNA repeats; r(CAG) RNA repeat, TO-PRO-1 dye displacement fluorescence; inhibition, % at 3 µM; actives 1.3% (n = 370,000); AID 651821;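 active = inhibition above the plate cutoff, the mean of all test compounds on that plate plus 3 SD, cut at about 35% in these data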;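 note: 0% = DMSO alone and 100% = 100 µM mitoxantrone as full dye displacement; higher means more dye released from RNA so lower well fluorescence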
rCAG bind conf: r(CAG) RNA repeat binding, confirmation; shares compounds with rCAG RNA binder; TO-PRO-1 dye displacement fluorescence; inhibition, % at 3 µM; actives 70% (n = 4,300); AID 652065;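 active = inhibition above a per-plate cutoff, the mean inhibition of sample wells plus 3 SD, cut at about 35% in these data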;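 note: loss of TO-PRO-1 fluorescence as compound displaces dye from 1x1 AA loop RNA; 0% = DMSO only wells and 100% = 100 µM mitoxantrone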
dCAG dye counter: counter-screen for rCAG RNA binders: DNA CAG dye complex inhibitors | actives 94% (n = 4,300) | AID 652068 | d(CAG) DNA oligo TO-PRO-1 dye displacement, fluorescence | shares compounds with rCAG RNA binder | inhibition, % at 3 µM;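 active = inhibition above its plate's cutoff, the mean test-well inhibition plus 3 SD, cut at about 4.8% in these data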;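 note: 0% = DNA dye mix with DMSO and 100% = 100 µM mitoxantrone; hits displace the dye from DNA and so lower well fluorescence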
dCAG dye DR: DNA CAG dye complex inhibition, dose response counter-screen; shares compounds with rCAG RNA binder; IC50, µM; DNA CAG/GTC duplex TO-PRO-1 dye displacement fluorescence; actives 20% (n = 250); in the data active = IC50 below about 10 µM
Starred values were filed as active, the others as inactive; i = inactive; . = no result given.

SMILES | FAS TE block | NadD block | GRIN3A LBD mod | rCAG RNA binder | rCAG bind conf | dCAG dye counter | others
CC(=O)Nc1ccc(S(=O)(=O)Nc2nc3ccccc3nc2Nc2ccccc2)cc1 | -1 | 8 | 10* | 47* | 40* | 9.6*
CCCc1cc(=O)[nH]c(SCC(=O)Nc2cc(S(=O)(=O)N3CCCCC3)ccc2Cl)n1 | -1 | 14 | -5 | 41* | 35* | 11*
C=CCN(C(=O)[C@@H](C)[C@@H](O)c1ccc(C(C)=O)cc1)c1ccccc1 | . | . | . | 3 | . | .
O=C(Cn1nc(-c2ccco2)ccc1=O)Nc1cc(Cl)ccc1Cl | 29 | -2 | 0 | 9 | . | .
Cc1cccc(NC(=O)c2sc3nc(-c4ccccc4)cn3c2C)n1 | 4 | -3 | -3 | 1 | . | .
O=C1N=c2ccc(Br)cc2=C1c1sc(=S)n(NS(=O)(=O)c2ccccc2)c1O | -1 | 21 | -11 | 81* | 80* | 50*
Cc1ccc(C(=O)/C=C/c2cc(Br)cc(Br)c2O)o1 | -4 | 11 | -14 | 60* | 46* | 16*
CC1=NN(C(N)=S)C(=O)C1N=Nc1c(Br)cc(Br)cc1Br (configuration not stated) | 4 | 6 | 2 | 46* | 43* | 13* | dCAG dye DR=>30
CCc1nnc(NS(=O)(=O)c2ccc(NC(=O)c3ccc(S(=O)(=O)N(CC)CC)cc3)cc2)s1 | -1 | 4 | -11 | 76* | 67* | 29*
Cc1cccc(NC(=O)c2cccc(S(=O)(=O)Nc3ccccc3C(=O)O)c2)c1 | -4 | -5 | -1 | 52* | 32 | 7.5*
CC(C)(C)OC(=O)N1CCC2CCN(S(=O)(=O)c3ccccc3)CC21 (configuration not stated) | . | . | . | -1 | . | .
Cc1cc(NS(=O)(=O)c2ccc(NC(=O)CSc3nnc(SCc4ccc(Cl)cc4)s3)cc2)nc(C)n1 | . | . | . | 59* | 58* | 20*
Cc1ccc(C2=NNC(c3cccc(F)c3)S2)cc1 (configuration not stated) | 6 | -7 | -13 | 0 | . | .
COc1ccc(C(=O)c2c(-c3ccc(OC)cc3)oc3ccccc23)cc1 | 28 | -5 | -3 | 13 | . | .
O=C(CSC1=NS(=O)(=O)c2cc(Cl)ccc2N1)Nc1ccccc1C(F)(F)F | -1 | 4 | 1 | 52* | 52* | 11* | dCAG dye DR=>30
N#Cc1c(=O)c2nc(NCCCO)ncc2n2c(=O)c3ccccc3[nH]c12 | -1 | 9 | -2 | 41* | 67* | 26* | dCAG dye DR=5.4*
COc1ccc(-c2cc(=O)oc3c(C)c(OCC(=O)N[C@@H](Cc4ccc(O)cc4)C(=O)O)ccc23)cc1 | 6 | 9 | -5 | 47* | 46* | 13*
COc1cccc([C@@H]2CC=C(C(=O)O)[C@H](c3ccccc3)N2S(=O)(=O)c2ccc(C)cc2)c1 | -1 | 0 | 0 | 43* | 37* | 8.9*
CCOC(=O)c1cc(OC(=O)c2cccc([N+](=O)[O-])c2)n(-c2ccccc2)n1 | -9 | -2 | 0 | 35* | 2 | 1
CN(Cc1ccco1)S(=O)(=O)c1nnc(NC(=O)c2ccc(F)cc2)s1 | -3 | 10 | -1 | 37* | 25 | 7.4*
COc1ccc(C=CC(=O)c2ccc(OC)c(OC)c2O)cc1OC | -6 | -10 | 2 | 2 | . | .
COc1ccc(NC(=O)N(C)C[C@H]2Oc3c(NS(=O)(=O)c4ccc(OC)cc4)cccc3C(=O)N([C@H](C)CO)C[C@@H]2C)cc1 | -5 | 6 | 0 | 1 | . | .
CC(=O)CC[C@@H]1CC[C@]2(CCCN(C(=O)c3ccno3)C2)O1 | . | . | . | 6 | . | .
O=C1C2Sc3[nH]c(=O)sc3C(c3ccccc3)C2C(=O)N1c1ccc(Cl)cc1 (configuration not stated) | 4 | 4 | -4 | 36* | 25 | 8.7*
O=C(CCN1C(=O)/C(=C/c2cccs2)SC1=S)Nc1ccc(C(=O)O)cc1 | -2 | -3 | 0 | 48* | 35* | 8.1*
SMILES | FAS TE block | NadD block | GRIN3A LBD mod | rCAG RNA binder | rCAG bind conf | dCAG dye counter | others
Cc1cc(Cl)cc2c(N=Nc3ccccc3C(=O)O)c(O)[nH]c12 | 1 | 12 | 8 | 39* | 92* | 76*
O=C(COc1cccc(C(F)(F)F)c1)Nc1cccnc1 | -4 | 1 | 0 | 0 | . | .
CCc1cc(=O)oc2cc(C)cc(OCC(=O)N[C@@H](CSCc3ccccc3)C(=O)O)c12 | 19 | -4 | 2 | 47* | 40* | 8.3*
O=C(NC1CCCCN(Cc2cccc(F)c2)C1=O)c1ccc2ccccc2c1 (configuration not stated) | . | . | . | 3 | . | .
O=C(N[C@@H](Cc1cccnc1)C(=O)N1CCC[C@H]1C(=O)NCCc1ccccc1Cl)C1CCCC1 | . | . | . | 0 | . | .
Cc1nc(NS(=O)(=O)c2ccc(Cl)s2)c2c3c(sc2n1)CCCC3 | 5 | 5 | 1 | 78* | 55* | 19*
Cc1ccc2nc(NC(=O)c3ccc(NS(=O)(=O)c4cccs4)cc3)sc2c1 | -2 | -3 | 33* | 43* | 61* | 23*
COc1cc(OC)c2c(c1)OC(=O)CC2c1ccc(C)cc1 (configuration not stated) | 7 | 2 | -1 | 2 | . | .
Cc1ccc(SCc2c(C(=O)N/N=C/c3cccs3)nnn2-c2nonc2N)cc1 | 6 | 3 | . | 7 | . | .
O=C(Nn1c(O)c(C=C2N=c3ccccc3=N2)sc1=S)c1ccccc1 | -6 | -2 | 23* | 51* | 23 | 9.6*
NC(=O)COc1ccccc1/C=C1/SC(=O)N(CC(=O)N2CCc3ccccc3C2)C1=O | -12 | 5 | 0 | 4 | . | .
CCOC(=O)c1nccnc1C(=O)Nc1cccc(C(F)(F)F)c1 | 1 | -4 | 6 | -5 | . | .
CCNC(=O)N1CCN(c2ccc(N3CCN(Cc4ccccc4)[C@H](C)C3)c(C)c2)[C@@H](C)C1 | . | . | . | 2 | . | .
O=C(NCc1ccccc1)Nc1ccccc1C(=O)N1CCCC1 | . | . | . | -1 | . | .
CCCn1nc([N+](=O)[O-])c(C(C#N)c2nc3ccccc3o2)c(Cl)c1=O (configuration not stated) | 24 | 5 | 8 | 80* | 77* | 37*
COc1ccc(C(=O)/C=C/c2ccc(O)cc2)c(O)c1C/C=C(\C)CCC=C(C)C | 28 | -5 | 30* | 69* | 65* | 28*
O=C(O)CCN1C(=O)c2ccc(NC(=O)C(c3ccccc3)c3ccccc3)cc2C1=O | -3 | -13 | 0 | 48* | 35* | 8.0*
COc1cc([N+](=O)[O-])ccc1NC(=S)NNC(=O)c1ccc2c(c1)OCO2 | 11 | 12 | 2 | 64* | 57* | 16*
O=C(N/N=C/c1c[nH]c2ccccc12)c1ccccc1Cl | 3 | -6 | -1 | 4 | . | .
O=C(Cn1nc(-c2ccccc2)ccc1=O)NCCc1cccc(F)c1 | . | . | . | 1 | . | .
CCCSC1=N/C(=C\c2ccc([N+](=O)[O-])o2)C(=O)S1 | 3 | 12 | -1 | 40* | 47* | 20* | dCAG dye DR=>30
